Inconclusive results are not listed. Values without a mark were called inactive. Active and inactive are the calls of the source. Calls follow the shape of the dose curve; as a rule, active = well fitted curve in the direction sought with a large enough effect; inconclusive = small, poorly fitted or top-dose-only effect, or another doubt; inactive = no such curve, though single readings can be large; an effect the other way counts as inactive or inconclusive.
Assay: qHTS for Inhibitors of Plasmodium falciparum (DD2) proliferation (AID 504314);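 as to activity, negative = inhibition: parasite DNA measured by SYBR Green fluorescence after red cell lysis; plate controls were DMSO vehicle for no effect and artemisinin wells for full effect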
Settings: P. falciparum Dd2 in erythrocytes, SYBR Green growth, 72 h; series mostly up to 1.12 µM; activity, negative = inhibition: at the top concentration
Summary of the method: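 SYBR Green growth assay: 72 h compound exposure of infected red cells (2.5% hematocrit, 0.3% parasitemia), then lysis and overnight dye staining, fluorescence 485/535 nm. Values scaled between DMSO and 0.29 uM artemisinin controls.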
Potency is read from the fitted curve at half-maximal effect.

| Structure (SMILES) | activity, negative = inhibition | Potency |
| --- | --- | --- |
| CCCCc1nc2c(c3c1C[C@H](C)OC3)CN(C(=O)NCCCC(=O)OCC)CC2 | 2.39% |  |
| COC(=O)[C@H]1[C@@H](C)N(Cc2ccccc2)C(=O)N[C@H]1c1ccccc1 | 4.2% |  |
| COC(=O)C1=C(C(=O)OC)[C@@H]2N(C)c3ccc(OC)cc3[C@@]23C[C@@H](C(=O)OC)N(S(=O)(=O)c2ccc(OC)cc2)C3=N1 | -0.78% |  |
| CC#CCN1c2ccccc2[C@]23C[C@@H](C(=O)OC)N(C(=O)OCC)C2=NC(C(=O)OC)=C(C(=O)OC)[C@H]13 | 0.648% |  |
| C=CCN1c2ccccc2[C@]23C[C@@H](C(=O)OC)N(C(=O)c4cc(C)oc4C)C2=NC(C(=O)OC)=C(C(=O)OC)[C@H]13 | 2.13% |  |
| COC(=O)C1(C(=O)OC)CC(CO)C(=O)[C@@H]1c1ccccc1 (stereo partly specified) | -11% [at 6.11 µM] |  |
| CC(C)CON=C1C[C@@H](O)[C@@H](O)[C@@H]2[C@H]3C(=O)N(C4CCCCC4)C(=O)[C@@H]3CC[C@H]12 | -6.53% [at 6.11 µM] |  |
| COC(=O)C1=C(C(=O)OC)[C@@H]2Nc3ccccc3[C@@]23C[C@@H](C(=O)OC)N(C(=O)c2ccco2)C3=N1 | -2.55% |  |
| C=CCN1c2ccccc2[C@]23C[C@@H](C(=O)OC)N(S(=O)(=O)c4ccc(C#N)cc4)C2=NC(C(=O)OC)=C(C(=O)OC)[C@H]13 | 5.6% |  |
| CC#CCN1c2ccccc2[C@]23C[C@@H](C(=O)OC)N(C(=O)c4ccc(Br)cc4)C2=NC(C(=O)OC)=C(C(=O)OC)[C@H]13 | 2.88% |  |
| C=CCN1c2ccccc2[C@]23C[C@@H](C(=O)OC)N(S(=O)(=O)c4cccs4)C2=NC(C(=O)OC)=C(C(=O)OC)[C@H]13 | 1.77% |  |
| CCCCS(=O)(=O)N1C2=NC(C(=O)OC)=C(C(=O)OC)[C@@H]3Nc4ccccc4[C@]23C[C@H]1C(=O)OC | 5.22% |  |
| C=CCN1c2ccccc2[C@]23C[C@@H](C(=O)OC)N(C(=O)C4CCC4)C2=NC(C(=O)OC)=C(C(=O)OC)[C@H]13 | -1.31% |  |
| O=C(C=Cc1ccc2c(c1)OCO2)c1ccccc1 | -8.12% [at 6.11 µM] |  |
| COC(=O)C1=C(C(=O)OC)[C@@H]2N(Cc3ccccc3)c3ccccc3[C@@]23C[C@@H](C(=O)OC)N(S(=O)(=O)c2c(C)noc2C)C3=N1 | 0.193% |  |
| COc1cccc([C@@H]2Oc3ccc(Br)cc3C(=O)[C@@H]2OC(=O)Nc2ccc(OC(F)F)cc2)c1 | -11.5% [at 6.11 µM] |  |
| COC(=O)CCC(=O)OC1(C)C(=O)C=C2C=C(C3CC3)N(c3ccccc3)C=C2C1=O (stereo unspecified) | -2.05% |  |
| COC/C=C/C1=CC2=CC(=O)C(C)(OC(=O)c3cnc4ccccc4n3)C(=O)C2=CN1c1ccc(OC)cc1 (stereo unspecified) | 4.08% |  |
| COC(=O)C1=C(C(=O)OC)[C@@H]2N(C)c3ccccc3[C@@]23C[C@@H](C(=O)OC)N(S(=O)(=O)c2ccc(OC)cc2)C3=N1 | -0.128% |  |
| COC(=O)[C@@H](NC(=O)N1CCc2nc(-c3ccc(OC)cc3C)c3c(c2C1)CO[C@@H](c1ccccc1)C3)C(C)C | -1.36% |  |
| COC(=O)[C@@H](NC(=O)N1CCc2nc(-c3ccccc3)c3c(c2C1)CO[C@@H](C)C3)C(C)C | 4.33% |  |
| COC(=O)C1=C(C(=O)OC)[C@@H]2N(C)c3ccccc3[C@@]23C[C@@H](C(=O)OC)N(S(=O)(=O)c2cccs2)C3=N1 | 4.69% |  |
| CC1(OC(=O)CCc2ccccc2)C(=O)C=C2C=C(c3ccc(C#N)cc3)N(CCc3c[nH]c4ccccc34)C=C2C1=O (stereo unspecified) | 3.12% |  |
| C=C(C(C)=O)C(O)c1ccc2ccccc2c1 (stereo unspecified) | -7.46% [at 6.11 µM] |  |
| COc1cc2c(cc1OC)[C@@H]1O[C@](CCCCN3C(=O)c4ccccc4C3=O)(C2)Oc2cc(C)n(-c3ccccc3)c(=O)c21 |  | 1690 nM (active) |
| COC(=O)N1C(/C=C/C=C/c2ccc(OC)cc2)=Cc2ccccc2C1CC(C)=O (stereo unspecified) | 0.869% |  |
| C=CCN1c2ccccc2[C@]23C[C@@H](C(=O)OC)N(S(=O)(=O)CCCC)C2=NC(C(=O)OC)=C(C(=O)OC)[C@H]13 | -3.36% |  |
| CCCCS(=O)(=O)N1C2=NC(C(=O)OC)=C(C(=O)OC)[C@@H]3N(C)c4ccc(OC)cc4[C@]23C[C@H]1C(=O)OC | 2.95% |  |

Assay: qHTS for Inhibitors of Plasmodium falciparum (GB4) proliferation (AID 504315); also: nearly all actives have a fitted effect of over 50% in size;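 as to activity change, negative = inhibition: 0% = DMSO vehicle and -100% = 0.29 µM artemisinin control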
Settings: P. falciparum GB4 in erythrocytes, SYBR Green DNA, 72 h; series mostly up to 6.7 µM; activity change, negative = inhibition: at the top concentration
Summary of the method: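 Parasite growth measured as SYBR Green DNA fluorescence (ex 485, em 535 nm) after overnight lysis following 72 h culture at 37 °C, 0.3% parasitemia, 2.5% hematocrit. Values normalized against DMSO and 0.29 uM artemisinin controls, with plate-stack correction.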

| Structure (SMILES) | activity change, negative = inhibition [%] | Potency |
| --- | --- | --- |
| COC(=O)CCC(=O)OC1(C)C(=O)C=C2C=C(C3CC3)N(C3CC3)C=C2C1=O (stereo unspecified) | -8.16 |  |
| CCCCc1nc2c(c3c1C[C@H](C)OC3)CN(C(=O)Cc1cccc(OC)c1)CC2 | -7.16 |  |
| COC(=O)C1=C(C(=O)OC)[C@@H]2N(C)c3ccccc3[C@@]23C[C@@H](C(=O)OC)N(S(=O)(=O)c2c(C)noc2C)C3=N1 | -8.62 |  |
| C=CCNC(=O)N1CCc2nc(COc3ccccc3)c3c(c2C1)CO[C@@H](C)C3 | -6.83 |  |
| COC(=O)CCCC1=CC2=C(c3ccccc3)C(=O)C(C)(OC(=O)C3CCCC3)C(=O)C2=CN1CCCOC(C)C (stereo unspecified) | 12 |  |
| CC1(OC(=O)CCc2ccccc2)C(=O)C=C2C=C(c3ccc(C#N)cc3)N(C3CCCC3)C=C2C1=O (stereo unspecified) | 2.67 |  |
| C=CCN1C=C2C(=O)C(C)(OC(=O)CCc3ccccc3)C(=O)C=C2C=C1c1ccc(C#N)cc1 (stereo unspecified) | 1.52 |  |
| Cc1cc2c(c(=O)n1-c1ccccc1)[C@H]1O[C@](c3ccsc3)(Cc3cc(C#N)ccc31)O2 | -7.57 |  |
| COC(=O)C1=C(C(=O)OC)[C@@H]2N(C)c3ccccc3[C@@]23C[C@@H](C(=O)OC)N(S(=O)(=O)c2ccc4c(c2)OCCN4C)C3=N1 |  | 2390 nM (active) |
| C[C@H]1Cc2c(-c3ccccc3)nc3c(c2CO1)CN(C(=O)c1cc(I)ccc1F)CC3 | -2.05 |  |
| CCCCc1nc2c(c3c1C[C@H](C)OC3)CN(C(=O)c1cc(I)ccc1F)CC2 | -9.74 |  |
| COC(=O)C1=C(C(=O)OC)[C@@H]2N(Cc3ccccc3)c3ccccc3[C@@]23C[C@@H](C(=O)OC)N(C(=O)COCc2ccccc2)C3=N1 | -0.029 |  |
| CCCCc1nc2c(c3c1C[C@H](C)OC3)CN(C(=O)NCCCC(=O)OCC)CC2 | -3.02 |  |
| COC(=O)[C@H]1[C@@H](C)N(Cc2ccccc2)C(=O)N[C@H]1c1ccccc1 | -2.22 |  |
| COC(=O)C1=C(C(=O)OC)[C@@H]2N(C)c3ccc(OC)cc3[C@@]23C[C@@H](C(=O)OC)N(S(=O)(=O)c2ccc(OC)cc2)C3=N1 | -10.7 |  |
| CC#CCN1c2ccccc2[C@]23C[C@@H](C(=O)OC)N(C(=O)OCC)C2=NC(C(=O)OC)=C(C(=O)OC)[C@H]13 | -4.24 |  |
| C=CCN1c2ccccc2[C@]23C[C@@H](C(=O)OC)N(C(=O)c4cc(C)oc4C)C2=NC(C(=O)OC)=C(C(=O)OC)[C@H]13 | -4.29 |  |
| COC(=O)C1(C(=O)OC)CC(CO)C(=O)[C@@H]1c1ccccc1 (stereo partly specified) | -13.5 |  |
| CC(C)CON=C1C[C@@H](O)[C@@H](O)[C@@H]2[C@H]3C(=O)N(C4CCCCC4)C(=O)[C@@H]3CC[C@H]12 | -12.8 |  |

| Structure (SMILES) | activity change, negative = inhibition [%] | Potency |
| --- | --- | --- |
| COC(=O)C1=C(C(=O)OC)[C@@H]2Nc3ccccc3[C@@]23C[C@@H](C(=O)OC)N(C(=O)c2ccco2)C3=N1 | 10.4 |  |
| C=CCN1c2ccccc2[C@]23C[C@@H](C(=O)OC)N(S(=O)(=O)c4ccc(C#N)cc4)C2=NC(C(=O)OC)=C(C(=O)OC)[C@H]13 | -15.7 |  |
| CC#CCN1c2ccccc2[C@]23C[C@@H](C(=O)OC)N(C(=O)c4ccc(Br)cc4)C2=NC(C(=O)OC)=C(C(=O)OC)[C@H]13 | 0.42 |  |
| C=CCN1c2ccccc2[C@]23C[C@@H](C(=O)OC)N(S(=O)(=O)c4cccs4)C2=NC(C(=O)OC)=C(C(=O)OC)[C@H]13 | -6.76 |  |
| CCCCS(=O)(=O)N1C2=NC(C(=O)OC)=C(C(=O)OC)[C@@H]3Nc4ccccc4[C@]23C[C@H]1C(=O)OC | -2.4 |  |
| C=CCN1c2ccccc2[C@]23C[C@@H](C(=O)OC)N(C(=O)C4CCC4)C2=NC(C(=O)OC)=C(C(=O)OC)[C@H]13 | -3.62 |  |
| O=C(C=Cc1ccc2c(c1)OCO2)c1ccccc1 | -9.13 |  |
| COc1cccc([C@@H]2Oc3ccc(Br)cc3C(=O)[C@@H]2OC(=O)Nc2ccc(OC(F)F)cc2)c1 | -9.27 |  |
| COC(=O)CCC(=O)OC1(C)C(=O)C=C2C=C(C3CC3)N(c3ccccc3)C=C2C1=O (stereo unspecified) | -8.28 |  |
| COC/C=C/C1=CC2=CC(=O)C(C)(OC(=O)c3cnc4ccccc4n3)C(=O)C2=CN1c1ccc(OC)cc1 (stereo unspecified) | -9.42 |  |
| COC(=O)C1=C(C(=O)OC)[C@@H]2N(C)c3ccccc3[C@@]23C[C@@H](C(=O)OC)N(S(=O)(=O)c2ccc(OC)cc2)C3=N1 | -10.8 |  |
| COC(=O)[C@@H](NC(=O)N1CCc2nc(-c3ccc(OC)cc3C)c3c(c2C1)CO[C@@H](c1ccccc1)C3)C(C)C |  | 1900 nM (active) |
| COC(=O)[C@@H](NC(=O)N1CCc2nc(-c3ccccc3)c3c(c2C1)CO[C@@H](C)C3)C(C)C | -2.87 |  |
| COC(=O)C1=C(C(=O)OC)[C@@H]2N(C)c3ccccc3[C@@]23C[C@@H](C(=O)OC)N(S(=O)(=O)c2cccs2)C3=N1 | -5.33 |  |
| CC1(OC(=O)CCc2ccccc2)C(=O)C=C2C=C(c3ccc(C#N)cc3)N(CCc3c[nH]c4ccccc34)C=C2C1=O (stereo unspecified) | 10.1 |  |
| C=C(C(C)=O)C(O)c1ccc2ccccc2c1 (stereo unspecified) | 6.47 |  |
| COc1cc2c(cc1OC)[C@@H]1O[C@](CCCCN3C(=O)c4ccccc4C3=O)(C2)Oc2cc(C)n(-c3ccccc3)c(=O)c21 |  | 1350 nM (active) |
| C=CCN1c2ccccc2[C@]23C[C@@H](C(=O)OC)N(S(=O)(=O)CCCC)C2=NC(C(=O)OC)=C(C(=O)OC)[C@H]13 | -6.76 |  |
| CCCCS(=O)(=O)N1C2=NC(C(=O)OC)=C(C(=O)OC)[C@@H]3N(C)c4ccc(OC)cc4[C@]23C[C@H]1C(=O)OC | -2.72 |  |

— PubChem BioAssay (NCATS)
